Inconclusive results are not listed. A call without a number means that no potency is given here. Activity calls are given as the source filed them. The call rests on the fitted dose curve; in most records, active means well fitted curve in the direction sought with a large enough effect in the repeat runs; inconclusive means weak or mixed curves; inactive means no such curve, though single readings can be large; an effect the other way counts as inactive or inconclusive. Non-standard residues stand in square brackets, D forms with d. Residues, ends and D or L forms follow the SMILES beside them. *: point of attachment. Sta = CC(C)C[C@H](N)[C@@H](O)CC(=O)O; Isovaleryl = CC(C)CC(=O)*
Further: nearly all actives have a fitted effect of over 55% in size.

The target of the first test is Aromatase (Homo sapiens) (UniProt P11511). The test is described as follows: qHTS assay to identify aromatase inhibitors (AID 743083). To be noted: MCF-7 aro ERE, testosterone-driven ERE luciferase, 24 h; series mostly up to 70.3 µM. On the technique in general: qHTS replaces the single test concentration by a dilution series.
Chain of Aromatase (Homo sapiens) (P11511 whole entry, looked up): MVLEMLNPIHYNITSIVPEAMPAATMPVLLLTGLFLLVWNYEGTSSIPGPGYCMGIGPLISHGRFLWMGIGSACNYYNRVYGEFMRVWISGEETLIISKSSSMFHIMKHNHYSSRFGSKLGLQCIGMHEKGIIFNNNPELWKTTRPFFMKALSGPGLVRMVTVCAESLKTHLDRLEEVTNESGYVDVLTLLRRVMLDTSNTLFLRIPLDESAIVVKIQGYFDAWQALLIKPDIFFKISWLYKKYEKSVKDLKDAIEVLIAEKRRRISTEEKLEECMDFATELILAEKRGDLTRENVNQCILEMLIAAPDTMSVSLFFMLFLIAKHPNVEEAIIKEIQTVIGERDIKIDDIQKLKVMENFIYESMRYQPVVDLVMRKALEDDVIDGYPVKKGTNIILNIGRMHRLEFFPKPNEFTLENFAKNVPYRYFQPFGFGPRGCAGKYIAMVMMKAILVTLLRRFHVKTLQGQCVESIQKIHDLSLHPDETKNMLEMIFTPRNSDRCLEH
For the molecule `CCN1CCN(C(=O)N[C@@H](C(=O)N[C@@H]2C(=O)N3[C@@H]2SC(C)(C)[C@H]3C(=O)O)c2ccccc2)C(=O)C1=O`, the Potency entry was “inactive”.

Regarding `COC(=O)c1ccccc1Cl`, the Potency result is “inactive”.

On to `CC(C)C(C)C`, for which the Potency entry was “inactive”.

For `O=C(O)CCC(=O)Nc1ccc(S(=O)(=O)Nc2nccs2)cc1`, the Potency result is “inactive”.

For `CCCC(C)C(O)CC` (configuration not stated), the Potency entry was “inactive”.

As to `C=C(C)C(=O)OCCCC`, the Potency result was “inactive”.

On to `CC(C)CC(=O)N[C@H](C(=O)N[C@H](C(=O)N[C@@H](CC(C)C)[C@@H](O)CC(=O)N[C@@H](C)C(=O)N[C@@H](CC(C)C)[C@@H](O)CC(=O)O)C(C)C)C(C)C` (Isovaleryl-VV[Sta]A[Sta]-OH), for which the Potency result is “inactive”.

In the case of `CCOc1ccccc1OCCN[C@H](C)Cc1ccc(OC)c(S(N)(=O)=O)c1`, the Potency entry was “inactive”.

As to `CC(C)OCCO`, the Potency result is “inactive”.

In the case of `CC(=O)c1c(C)cc(C(C)(C)C)cc1C`, the Potency entry is “inactive”.

`CCCCCCCCS(=O)(=O)O`: the Potency result was “inactive”.

Take `O=C[C@@H](O)[C@H](O)[C@H](O)CO`: the Potency result was “inactive”.

Turning to `O=C1Nc2ccccc2C1=O`, the Potency entry is “inactive”.

Regarding `CC1(C)CC(N)CC(C)(C)N1`, the Potency result is “inactive”.

Turning to `CC(C)OC(=O)C(C(=O)OC(C)C)=C1SC=CS1`, the Potency result is “inactive”.

Take `CC(C)(C)OC=O`: the Potency entry is “inactive”.

On to `C=CCN1CCc2nc(N)sc2CC1`, for which the Potency entry is “inactive”.

For the molecule `O=Cc1ccccc1S(=O)(=O)O`, the Potency result is “inactive”.

Take `Cc1ccc2ccccc2n1`: the Potency result is “inactive”.

For the molecule `CCCCCC(CC)OC(=O)CCCOc1ccc(Cl)cc1Cl` (configuration not stated), the Potency result was “inactive”.

In the case of `CCc1ncc(C)[nH]1`, the Potency entry was “inactive”.

As for `COc1cc(C(=O)NC2CCCNC2)cc(OC)c1OC` (configuration not stated), the Potency result was “inactive”.

Turning to `COc1ccc(Cl)cc1C`, the Potency result was “inactive”.

On to `NC(=O)CC[C@@H](N)C(=O)O`, for which the Potency result is “inactive”.

Consider `NC[C@H]1O[C@H](O[C@H]2[C@H](O)[C@@H](O[C@H]3O[C@H](CO)[C@@H](O)[C@H](N)[C@H]3O)[C@H](N)C[C@@H]2N)[C@H](N)[C@@H](O)[C@@H]1O`, for which the Potency entry is “inactive”.

Take `COC(C)(C)CC(C)=O`: the Potency entry was “inactive”.

On to `CC[N+](C)(CC)CC`, for which the Potency entry was “inactive”.

For the molecule `CCOCCOCCOC(C)=O`, the Potency result was “inactive”.

Take `CCCCCCCCCCCCCCCC/C=C/C1CC(=O)OC1=O` (configuration not stated): the Potency entry is “inactive”.

`COc1cc(NS(=O)(=O)c2ccc(N)cc2)ncn1`: the Potency entry is “inactive”.

With `O=S(=O)(O)c1cc(I)c(O)c2ncccc12`, the Potency entry was “inactive”.

With `CCCCCCCCC1CO1` (configuration not stated), the Potency entry was “inactive”.

In the case of `COc1ccc2cc(CCC(C)=O)ccc2c1`, the Potency result is “inactive”.

System in the next test: not listed separately
As to the kind of experiment: qHTS assay to identify aromatase inhibitors - cell viability counter screen (AID 743084).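 Further: cells stimulated with testosterone during compound exposure.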 The note with it: MCF-7 aro ERE viability, CellTiter-Fluor, 24 h; series mostly up to 70.3 µM.
Consider `CCN1CCN(C(=O)N[C@@H](C(=O)N[C@@H]2C(=O)N3[C@@H]2SC(C)(C)[C@H]3C(=O)O)c2ccccc2)C(=O)C1=O`, for which the outcome was inactive.

Take `COC(=O)c1ccccc1Cl`: the outcome was inactive.

Consider `CC(C)C(C)C`, for which the result was inactive.

In the case of `O=C(O)CCC(=O)Nc1ccc(S(=O)(=O)Nc2nccs2)cc1`, the molecule was classed as inactive.

Take `CCCC(C)C(O)CC` (configuration not stated): the outcome was inactive.

Regarding `C=C(C)C(=O)OCCCC`, the result was inactive.

With `CC(C)CC(=O)N[C@H](C(=O)N[C@H](C(=O)N[C@@H](CC(C)C)[C@@H](O)CC(=O)N[C@@H](C)C(=O)N[C@@H](CC(C)C)[C@@H](O)CC(=O)O)C(C)C)C(C)C` (Isovaleryl-VV[Sta]A[Sta]-OH), the result was inactive.

As for `CCOc1ccccc1OCCN[C@H](C)Cc1ccc(OC)c(S(N)(=O)=O)c1`, the molecule was classed as inactive.

In the case of `CC(C)OCCO`, the outcome was inactive.

On to `CC(=O)c1c(C)cc(C(C)(C)C)cc1C`, for which the outcome was inactive.

As to `CCCCCCCCS(=O)(=O)O`, the call was inactive.

Regarding `O=C[C@@H](O)[C@H](O)[C@H](O)CO`, the call was inactive.

For `O=C1Nc2ccccc2C1=O`, the outcome was inactive.

Take `CC1(C)CC(N)CC(C)(C)N1`: the molecule was called inactive.

Consider `CCCCCCCCOCCC#N`, for which the outcome was inactive.

For the molecule `CC(C)OC(=O)C(C(=O)OC(C)C)=C1SC=CS1`, the result was inactive.

Take `CC(C)(C)OC=O`: the molecule was called inactive.

With `C=CCN1CCc2nc(N)sc2CC1`, the call was inactive.

With `O=Cc1ccccc1S(=O)(=O)O`, the molecule was classed as inactive.

As to `Cc1ccc2ccccc2n1`, the result was inactive.

For `CCCCCC(CC)OC(=O)CCCOc1ccc(Cl)cc1Cl` (configuration not stated), the molecule was called inactive.

On to `CCc1ncc(C)[nH]1`, for which the outcome was inactive.

Consider `COc1cc(C(=O)NC2CCCNC2)cc(OC)c1OC` (configuration not stated), for which the call was inactive.

Take `COc1ccc(Cl)cc1C`: the call was inactive.

Regarding `NC(=O)CC[C@@H](N)C(=O)O`, the result was inactive.

Consider `NC[C@H]1O[C@H](O[C@H]2[C@H](O)[C@@H](O[C@H]3O[C@H](CO)[C@@H](O)[C@H](N)[C@H]3O)[C@H](N)C[C@@H]2N)[C@H](N)[C@@H](O)[C@@H]1O`, for which the molecule was classed as inactive.

Take `COC(C)(C)CC(C)=O`: the result was inactive.

On to `CC[N+](C)(CC)CC`, for which the outcome was inactive.

`CCOCCOCCOC(C)=O`: the outcome was inactive.

Take `CCCCCCCCCCCCCCCC/C=C/C1CC(=O)OC1=O` (configuration not stated): the molecule was called inactive.

`COc1cc(NS(=O)(=O)c2ccc(N)cc2)ncn1`: the result was inactive.

Regarding `O=S(=O)(O)c1cc(I)c(O)c2ncccc12`, the result was inactive.

With `CCCCCCCCC1CO1` (configuration not stated), the outcome was inactive.

Turning to `COc1ccc2cc(CCC(C)=O)ccc2c1`, the result was inactive.

Values taken from PubChem BioAssay (Tox21).
